Screening data: PubChem BioAssay, National Center for Advancing Translational Sciences (NCATS)
DT40 TDP1 CPT: qHTS for Inhibitors of human tyrosyl-DNA phosphodiesterase 1 (TDP1): qHTS in cells in presence of CPT; 420,000 compounds, 12% hits; Potency, µM (doses to about 46.2 µM), hits mostly inhibitors; chicken DT40 Tdp1-/-;hTDP1 cells + 20 nM CPT, ATP luminescence, 48 h; further: nearly all actives have a fitted effect of over 55% in size
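Chicken DT40 Tdp1-/- cells complemented with human TDP1, 400 cells/well, exposed to compounds plus 20 nM camptothecin for at least 48 h at 37 C; viability read as ATP content by CellTiter-Glo luminescence.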
HT1080NT lethal: qHTS for induction of synthetic lethality in tumor cells producing 2HG: qHTS for the HT-1080-NT fibrosarcoma cell line | Potency, µM (titrated, usually from 46.1 µM), most hits filed as cytotoxic | 360,000 compounds, 1.6% hits | AID 686970, 2013 | HT-1080-NT fibrosarcoma viability, CellTiter-Glo ATP luminescence, 48 h;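 further: NT is the 2HG producing partner of a matched IDH1 knockdown line; nearly all actives have a fitted effect of over 55% in size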
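750 cells/well, RPMI + 5% FBS; 2 h settle, compound pin-transfer, 48 h at 37 degrees C. CellTiter-Glo 10 min RT, luminescence. Normalized to DMSO and media-only wells.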
TDP1 cell noCPT: qHTS for Inhibitors of human tyrosyl-DNA phosphodiesterase 1 (TDP1): qHTS in cells in absence of CPT. DT40 Tdp1-/- hTDP1 cells, no CPT, ATP luminescence, 48 h. Potency, µM (highest dose often 46.2 µM), actives largely listed as inhibitors. 420,000 compounds, 15% hits; further: nearly all actives have a fitted effect of over 55% in size
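DT40 Tdp1-/-;hTDP1 cells, no CPT (DMSO vehicle only), 400 cells/well; compounds pin-transferred; ≥48 hr, 37 °C; CellTiter-Glo 30 min RT dark, luminescence read.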
IL1B secr inh: qHTS for Inhibitors of Inflammasome Signaling: IL-1-beta AlphaLISA Primary Screen; 360,000 compounds, 4.7% hits; THP-1 LPS/ATP IL-1B secretion, AlphaLISA, 16 h; active compounds read low; AID 743279, 2014; activity change, % at 57.5 µM; in the data active means activity change below about -50%; inconclusive means mostly about -30% to -49%
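THP-1 cells pretreated 1 hr with compounds (up to 57.5 uM final), then stimulated with LPS (250 ng/mL final) plus ATP (1.25 mM final); secreted IL-1B measured by AlphaLISA after 16 hr, decreased signal indicating inhibition.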
HT1080 IDH1KD tx: qHTS for induction of synthetic lethality in tumor cells producing 2HG: qHTS for the HT-1080-IDH1KD cell line. HT-1080 IDH1 knockdown viability, ATP luminescence, 48 h. 360,000 compounds, 2% hits. Potency, µM (highest dose often 46.1 µM), hits mostly cytotoxic. AID 686971, 2013
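% activity derives from luminescence (CellTiter-Glo), normalised to DMSO and no-cell wells. HT-1080-IDH1KD cells, 750/well, had 48 h compound exposure at 37 °C.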
ALOX12 inh: Primary qHTS assay for inhibitors of human arachidonate 12S-lipoxygenase (ALOX12): Round 2. purified 12hLO, xylenol orange hydroperoxide absorbance. Potency, µM (titrated, usually from 108 µM), actives largely listed as inhibitors. 580,000 compounds, 1.1% hits. AID 1671190, 2021
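Purified human 12hLO (150 nM final) in 25 mM Hepes, 0.01% Triton X-100, pH 7.0 was preincubated 15 min at room temperature with compound. Then 40 uM arachidonic acid was added, 30 min. Hydroperoxide was read by Fe-XO absorbance ratio 573/405 nm.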
A number is an active result; . = inactive; ? = inconclusive; / = no result given; [ ] = dose if it differs, or a comment. This is one part of a sample in which hits are shown more often than they occur. Unless noted, the call rests on the fitted dose curve; in most records, active means well fitted curve in the direction sought with a large enough effect; inconclusive means small, poorly fitted or top-dose-only effect, or another doubt; inactive means no such curve, though single readings can be large; an effect the other way counts as inactive or inconclusive.

SMILES | DT40 TDP1 CPT | HT1080NT lethal | TDP1 cell noCPT | IL1B secr inh | HT1080 IDH1KD tx | ALOX12 inh
Cc1ccc(C2=NN3C(C2)c2ccccc2OC32C(=O)Nc3ccccc32)cc1 (stereo unspecified) | ? | ? | ? | . | ? | ?
CCN(CC)c1ccc(/C=N/NC(=S)NC)c(O)c1 | 0.731µM | . | 0.517µM | . | . | ?
CCc1nnc(NC(=O)Cc2ccc(OC)c(OC)c2)s1 | . | . | . | . | . | .
Clc1ccc(-c2nnc(Sc3nc4ccccc4o3)c3ccccc23)cc1 | ? | 11µM | 16µM | -104 | 11µM | .
Cn1nc(-c2ccc(Cl)cc2)c2cc(C(=O)Oc3ccccc3Cl)sc21 | / | / | / | / | / | .
COc1ccccc1NC(=O)c1sc2nc3c(cc2c1N)CN(Cc1ccccc1)CC3 | 15µM | / | ? | / | / | .
Cc1ccc(CNC(=O)Cn2c(-c3cccs3)cc3cc(Cl)ccc32)cc1 | ? | / | 23µM | / | / | .
Cc1ccc(N(CC(=O)NCCSc2ccccc2)S(=O)(=O)c2ccc(F)cc2)cc1 | ? | / | 9.2µM | / | / | .
CCOC(=O)c1cnc2ccc(OCC)cc2c1Nc1cc(Cl)c(OC)cc1OC | 15µM | / | 26µM | / | / | .
Cc1nn(-c2ccccc2)nc1C(=O)Nc1ccc2[nH]ncc2c1 | . | . | 21µM | . | . | .
Cn1cnc(S(=O)(=O)N2CCC(c3noc(C4CC4)n3)C2)c1 (stereo unspecified) | / | / | / | / | / | .
COCC(C)n1c(C)cc(C(=O)CSc2nnc(-c3ccco3)o2)c1C (stereo unspecified) | ? | . | ? | . | . | .
CCN(CC)C(=O)C1=C(C)N(Cc2ccc(C(C)(C)C)cc2)C(=O)C(CC(=O)NCC2CCCCC2)C1 (stereo unspecified) | 13µM | ? | 18µM | -82 | ? | ?
CCCCCCCCN1C(=O)[C@H](CC(=O)NCCCN2CCCC2=O)C[C@@]2(C(=O)OC)CCCCC=C12 | ? | . | ? | . | . | .
Nc1nc(/C=C/c2cccnc2)nc(-c2ccccc2O)n1 | 2.9µM | . | 9.2µM | -60 | . | .
O=C(Cc1c(F)cccc1Cl)N1CC=C(c2c[nH]c3ncccc23)CC1 | / | / | / | / | / | .
CCc1ccccc1NC(=O)CSc1nnc(CC)c(CC)n1 | . | / | . | / | / | .
CC(CC(O)C1OC1(C)C)C1CCC2(C)C3=CCC4C(C)(C)C(=O)CCC4(C)C3CC[C@@]12C (stereo partly specified) | 5.2µM | / | 7.3µM | / | / | /
Cn1c(=O)c2c(nc(N3CCOCC3)n2CC(=O)c2ccc(Cl)cc2)n(C)c1=O | / | / | / | / | / | .
Cc1ccc2nc3c(cc(C(=O)NC4CCCCC4)c(=N)n3C3CCCCC3)c(=O)n2c1 | ? | . | 15µM | . | ? | .
CCSc1cnn(-c2ccccc2)c(=O)c1Cl | . | ? | ? | -94 | ? | ?
O=C(CC1=C2CCCCC2N(Cc2ccccc2)C1=O)NC1CC1 (stereo unspecified) | / | / | / | / | / | .
O=[N+]([O-])c1ccc(O)c(C2CCCCC2)c1 | ? | 15µM | ? | ? | 16µM | ?
O=C(Nc1cccnc1)c1ccc(C(=O)Nc2cccnc2)cc1 | . | ? | ? | . | ? | .
CN(C)C(=O)CCc1ccc2c3c([nH]c2c1)[C@]1(C)[C@@H](C(=O)N2CCCCC2)C[C@H](CC(=O)NCC24CC5CC(CC(C5)C2)C4)C(=O)N1CC3 | 9.2µM | . | 13µM | ? | . | .
CCOc1ccc(S(=O)(=O)NCCc2csc(-c3ccc(Cl)cc3)n2)cc1 | 6.5µM | / | 5.8µM | / | / | ?
CCN1C(=O)[C@H]2[C@@H](c3ccc(-c4cc(C(C)=O)cs4)cc3)N[C@@](Cc3ccccc3)(C(=O)OC)[C@H]2C1=O | ? | . | ? | . | . | .
Cc1oc2c(cc(NS(=O)(=O)c3ccc(C(C)C)cc3)c3ccccc32)c1C(=O)O | . | . | . | . | . | ?
CCC(=O)N1CCN(c2ccc(OC)cc2[N+](=O)[O-])CC1 | . | .[9.24 µM] | . | . | . | .
OCCSc1nc(-c2ccccc2)nc2ccc(F)cc12 | ? | . | ? | . | . | .
